Screens (PubChem BioAssay)
Only some compounds are listed: those with a hit (about 7.7% of all), similar ones and a draw of the others.
Giardia FBPA inh: Giardia lamblia aldolase inhibition; purified Giardia FBPA; Potency, µM (doses to about 59.6 µM), for inactives: at the highest dose activity, negative = inhibition, actives largely listed as inhibitors; 290,000 tested, 0.71% active; further: potency means the concentration at half of the fitted maximal effect; nearly all actives have a fitted effect of over 55% in size
Target sequence (A8B2U2 whole entry, looked up): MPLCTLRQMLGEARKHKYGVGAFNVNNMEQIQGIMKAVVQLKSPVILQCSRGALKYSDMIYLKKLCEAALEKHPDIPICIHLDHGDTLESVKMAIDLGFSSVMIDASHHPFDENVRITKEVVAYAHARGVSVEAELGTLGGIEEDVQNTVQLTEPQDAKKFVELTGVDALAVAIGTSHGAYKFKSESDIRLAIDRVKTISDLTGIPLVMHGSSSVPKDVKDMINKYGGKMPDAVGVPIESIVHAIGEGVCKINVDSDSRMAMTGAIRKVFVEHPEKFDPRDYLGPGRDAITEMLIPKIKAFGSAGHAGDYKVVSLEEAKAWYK
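Giardia FBPA (40 nM reagent) was preincubated 10 min at RT with compound (up to 57.5 uM final), then substrate plus GAPDH/TPI/NAD/arsenate coupling system with diaphorase/resazurin was added; resorufin fluorescence (525/598 nm) was read after 20 min.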
HCMV antiviral: blocks human cytomegalovirus replication; 410,000 tested, 4.5% active; activity change, negative = inhibition, % at 57.5 µM; HFF cells, HCMV-luciferase reporter, 72 h; active compounds read low; in the data active means activity change below about -60%; inconclusive means no clear call, values can overlap the other calls; inactive means above about -39%
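Two-dose cell screen: HFF monolayers treated with compounds and infected with luciferase-expressing HCMV at 1 PFU/cell, 72 h at 37C, then lysed for luciferase measurement.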
Tb PYK inh: blocks Trypanosoma brucei pyruvate kinase; Q57TT1; Potency, µM (doses to about 76.8 µM), inactives show at the top dose activity, negative = inhibition, usual class: inhibitors; TbPYK enzyme, Kinase-Glo Plus ATP luminescence, 45 min; 410,000 tested, 0.12% active; further: potency means the concentration at half of the fitted maximal effect; nearly all actives have a fitted effect of over 50% in size
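T. brucei PYK with substrate was exposed to pin-transferred compounds across a concentration series, then started with 130 uM ADP (final). After 45 min at room temperature, Kinase-Glo Plus luminescence was read, normalized and curve-fitted.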
FMDV antiviral: foot and mouth disease virus antiviral activity | FMDV antiviral cell-based qHTS | Potency, µM (series often up to 57.9 µM), without a hit: top-dose activity change, negative = inhibition, usual class: inhibitors | 410,000 tested, 1.2% active | AID 1159524; calls by dose curve; tested in HEK293T cells; further: read-out not given here; potency means the concentration at half of the fitted maximal effect; nearly all actives have a fitted effect of over 45% in size
Sm TGR inh: blocks Schistosoma mansoni thioredoxin glutathione reductase | Q962Y6 | purified TGR, DTNB reduction, TNB absorbance 405 nm | Potency, µM (series often up to 114 µM), without a hit: at the highest dose activity change, negative = inhibition, actives largely listed as inhibitors | 360,000 tested, 3% active; further: potency means the concentration at half of the fitted maximal effect; nearly all actives have a fitted effect of over 60% in size
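Kinetic colorimetric format: TGR-catalysed, NADPH-driven DTNB reduction monitored via TNB absorbance. Enzyme dispensed at 20 nM; compound exposure 15 min at room temperature before reaction start.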
RE007 growth inh: less growth of the S. pombe RE007 Vpr strain; S. pombe RE007 Vpr strain, BacTiter-Glo ATP luminescence, 24 h; Potency, µM (highest dose often 92.2 µM), for the others: top-dose activity change, negative = less growth, hits mostly inhibitors; 360,000 tested, 0.21% active; AID 651644; active means well fitted falling curve with a large enough effect; inconclusive means small, poorly fitted or top-dose-only effect; inactive means no such curve, though single readings can be large or run the other way; further: potency means the concentration at half of the fitted maximal effect; nearly all actives have a fitted effect of over 50% in size
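Fission yeast strain RE007, carrying one chromosomally integrated HIV-1 vpr copy, was seeded at OD 0.01 in PMG+AL medium with 23 nL pinned compound. After 24 h at 30 °C and 99% humidity, viability was read by BacTiter-Glo luminescence.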
Starred values were filed as active, the others as inactive; u = inconclusive; x = no result shown; ! = a repeat was not active; [ ] = another dose, or the depositor's remark. Unless noted, the call rests on the fitted dose curve; in most records, active means well fitted curve in the direction sought with a large enough effect; inconclusive means small, poorly fitted or top-dose-only effect, or another doubt; inactive means no such curve, though single readings can be large; an effect the other way counts as inactive or inconclusive. On the % scale 0 is the no-effect control and ±100 the full control effect.

SMILES	Giardia FBPA inh	HCMV antiviral	Tb PYK inh	FMDV antiviral	Sm TGR inh	RE007 growth inh
O=[N+]([O-])c1ccc2c(c1)-c1ccccc1C2=NO	x	-70*	-9%	-5%	x	-7%
O=C(Nc1ccc(Oc2cccc(C(F)(F)F)c2)nc1)c1cccs1	-19%	-61*	6%	u	11%	8%
N#Cc1c(Cl)nsc1NN	2%	-104*	-7%	10%	-29%	u
COc1ccc(-c2nc(CS(=O)CC(=O)N3CCCC3)c(C)o2)cc1 (configuration not stated)	1%	19	3%	-20%	7.1µM*	5%
CCOC(=O)CSC1=Nc2ccccc2C2=NC(CCC(=O)NCc3ccccc3)C(=O)N12 (configuration not stated)	x	-4	0%	-23%	6%	x
CCc1ccccc1N1C(=O)CC(Sc2nccc(C)n2)C1=O (configuration not stated)	-8%	19	5%	3%	40µM*	2%
CC1CCCCN1S(=O)(=O)c1ccc(C(=O)Nc2nnc(-c3ccco3)o2)cc1 (configuration not stated)	u	-70*	3%	0%	1%	u
Cc1c(Br)cc(C(=O)O)c(C)c1C	9%	-5	0%	-6%	2%	5%
Cc1c(OC(=O)N(C)C)ccc2c1O/C(=C\c1ccco1)C2=O	7%	50	-19%	-13%	11µM*	6%
Cc1ccc(N2CCN(C(=S)Nc3ccc(Cl)cc3)CC2)cc1	-2%	-26	2%	16%	-1%	1%
CCCCCCCC(=O)N/N=C/c1ccc([N+](=O)[O-])o1	-12%	u	-1%	-15%	u	-9%
CC(C)[C@@H](C)/C=C/[C@@H](C)[C@H]1CC[C@@H]2[C@]1(C)CCC1[C@]23C=C[C@]2(C[C@@H](O)CC[C@]12C)N(c1ncc(C(F)(F)F)cc1Cl)O3 (some centres not stated)	x	67	x	x	x	x
CC(=O)N1CCC(N(C(=O)Nc2ccc(C)c(F)c2)C(C)C)CC1	x	41	-9%	34%	1%	x
CCOC(=O)N(C)[C@H]1C[C@H]2c3cc(-c4ccccc4C)ccc3CCN2C[C@H]1[C@H](C)O	x	-89*	x	x	x	x
O=C(Cc1ccccc1)NS(=O)(=O)c1ccccc1	x	7	5%	5%	x	10%
CCc1nc(-c2cc3ccc(C)cc3[nH]c2=O)no1	-6%	-71*	-17%	60%	-18%	-14%
Nc1nc(Nc2ccccc2)nc(NC2CCCCC2)c1[N+](=O)[O-]	-4%	-79*	-3%	-22%	6%	-3%
O=C(Cc1cccs1)N[C@@H]1C(=O)N2C(C(=O)[O-])=C(C[n+]3ccccc3)CS[C@H]12	x	x	x	-6%	x	x
Cc1csc(NC(=O)/C=C/c2ccco2)n1	-7%	47	-7%	47%	50µM*	4%
COc1ccc(NS(=O)(=O)c2ccc3[nH]c4c(c3c2)CCCC4)cc1Cl	x	1	4%	55%	3%	x
COc1ccc(CCNC(=O)Cn2cc(S(=O)(=O)Cc3cccc(Cl)c3)c3ccccc32)cc1OC	x	0	-7%[15.4 µM]	-20%	4%	x
CCOC(=O)CCNC(=O)C1=CN2CCN(Cc3ccccc3C)C(=O)N=C2O1	x	6	x	x	x	x
COc1ccc2cc3c(N)nn(C(=O)c4cccc(F)c4)c3nc2c1	16%	-81*	2%	21%	5%	11%
CN1CCN(C(=O)c2ccc(Oc3ccc([N+](=O)[O-])cc3)cc2)CC1	-9%	26	5%	-29%	3%	8%
O=C(NCCC1=CCCCC1)c1ccc2c(c1)N(Cc1ccccc1F)C(=O)c1ccccc1S2=O (configuration not stated)	x	-35	3%	-22%	5%	x
SMILES	Giardia FBPA inh	HCMV antiviral	Tb PYK inh	FMDV antiviral	Sm TGR inh	RE007 growth inh
CCOC(=O)c1nnn(C(CC)C(=O)Nc2c(C)cccc2C)c1C(=O)OCC (configuration not stated)	x	0	-7%	-24%	16%	x
Cc1ccc(C2c3c(-c4ccccc4O)n[nH]c3C(=O)N2CCc2ccccc2)cc1 (configuration not stated)	x	-94*	2%	-16%	3%	x
Cc1ccc(/C=C2\C(=O)NC(=O)N(Cc3ccccc3Cl)C2=O)o1	-3%	125	-24%	32µM*	u	16%
CC1=CC(c2ccccc2)n2nc(NC(=O)CCC(=O)O)nc2N1 (configuration not stated)	-11%	-32	-2%	35%	13µM*	1%
COc1ccccc1OCC(=O)NNC(=O)Nc1ccc(Cl)cc1	1%	-64*	5%	-12%	11%	-9%
Cc1cccc(CN2C(=O)[C@H]3Cc4c([nH]c5ccccc45)C(C)(C)N3C2=O)c1	x	37	-1%	35µM*	x	x
C/C(=N\Nc1ccc(Cl)c(C(=O)O)c1)c1ccc(Br)s1	-18%	-1	-12%	6%	50µM*	-12%
COCCNC(=O)/C(C#N)=C/c1c(F)cccc1Cl	1%	-75*	-3%	-27%	-1%	3%
COc1cccc(NC(=O)N(C)C[C@H]2OCc3ccccc3-c3c(n(C)c4ccccc34)C(=O)N([C@H](C)CO)C[C@H]2C)c1	x	-22	x	x	x	x
CC1(C(=O)NS(=O)(=O)C2CC2)CCCN(C(=O)c2cccs2)C1 (configuration not stated)	x	-61*	0%	4%	x	14%
CCOc1ccc(C(=O)Nc2ccc3nc(Nc4cccc(C(F)(F)F)c4)cc(C)c3c2)cc1OCC	x	-62*	6%	0%	-1%	x
CCOc1ccc(NC(=O)Cn2c(=O)n(-c3cccc(Cl)c3)c(=O)c3c2c2cc(C)ccc2n3C)cc1	x	24	3%	-15%	7%	x
C[C@@]12C(=O)OC(=O)[C@]1(C)C1CCC2O1	x	-99*	-2%	u	-2%	5%
CCOC(=O)c1cnc2ccc(Cl)cc2c1Nc1ccc(OCC)cc1	x	19	4%	-18%	-3%	x
O=C(O)Cc1csc(NC(=O)c2ccco2)n1	-9%	-6	-6%	-1%	-15%	-3%
CC(C)C[C@H](NC(=O)CNC(=O)[C@H](C)NC(=O)[C@H](CC(C)C)NC(=O)[C@H](CCCNC(=N)N)NC(=O)[C@H](Cc1cnc[nH]1)NC(=O)[C@@H](NC(=O)[C@@H](NC(=O)[C@@H]1CSSC[C@H](NC(=O)[C@@H](N)CO)C(=O)N[C@@H](CC(N)=O)C(=O)N[C@@H]([C@@H](C)O)C(=O)N[C@@H](C)C(=O)N[C@@H]([C@@H](C)O)C(=O)N1)C(C)C)[C@@H](C)O)C(=O)N[C@@H](CC(C)C)C(=O)N[C@@H](CO)C(=O)N[C@@H](CCCNC(=N)N)C(=O)N[C@@H](CO)C(=O)NCC(=O)NCC(=O)N[C@H](C(=O)N[C@H](C(=O)N[C@@H](CCCCN)C(=O)N[C@@H](CC(=O)O)C(=O)N[C@@H](CC(N)=O)C(=O)N[C@@H](Cc1ccccc1)C(=O)N[C@H](C(=O)N1CCC[C@H]1C(=O)N[C@H](C(=O)N[C@@H](CC(N)=O)C(=O)N[C@H](C(=O)NCC(=O)N[C@@H](CO)C(=O)N[C@@H](CCCCN)C(=O)N[C@@H](C)C(=O)N[C@@H](Cc1ccccc1)C(N)=O)C(C)C)[C@@H](C)O)C(C)C)C(C)C)C(C)C	-3%	x	x	x	x	x
O=S(=O)(c1cccc(NC(=S)Nc2ccc(Br)cc2Cl)c1)N1CCOCC1	-9%	-10	-7%	-2%	14µM*	5%
CCc1nc(SC)ncc1C(=O)NCc1cccc(Br)c1	x	3	4%	-7%	-3%	x
COCCn1nnnc1C(c1ccccc1OC)N1CCN(c2ccccc2F)CC1 (configuration not stated)	9%	-2	-4%	-7%	0%	-10%
